Bioassay records (PubChem BioAssay)
Sampled rows, rich in hits. Any-hit rate of the full collection: about 0.84%.
p97 inhibitor: inhibitors of human p97 ATPase; recombinant p97 ATPase, Kinase-Glo ATP luminescence, 3 h; P55072; inhibition, % at 8 µM; 220,000 tested, 0.42% active; in the data active means inhibition above about 15%;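 further: 0% = DMSO vehicle and 100% = wells lacking enzyme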
G6PDH CS: L. mesenteroides G6PDH inhibition counter-screen; Purified L. mesenteroides G6PDH, diaphorase/resazurin coupled fluorescence, 45 min; inhibition, % at 5 µM; 200,000 tested, 0.12% active; in the data active means inhibition above about 50%
Tb hexokinase: T. brucei hexokinase 1 inhibition; 220,000 tested, 0.11% active; recombinant TbHK1, G6PDH-coupled NADH A340; inhibition, % at 10 µM; AID 1430;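 active means inhibition of 50% or more in the single-dose primary screen; inactive means inhibition below 50%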
S1P3 antag: antagonists of human S1P3 receptor. Q99500. CHO S1P3 NFAT-BLA reporter, FRET fluorescence, antagonist mode. inhibition, % at 4.98 µM. 170,000 tested, 0.27% active. AID 485;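 active means inhibition above the plate cutoff, the mean inhibition of test wells on that plate plus 3 SD, cut at about 28% in these data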;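 further: cells challenged with S1P at its EC80 of 0.8 µM; blue over green emission ratio from cleaved BLA substrate after 4 h stimulation; 0% = S1P-stimulated wells and 100% = unstimulated DMSO-only wells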
DTT redox prof: compounds producing H2O2 with reducing agent – biochemical, NIH compound library profiling, artefact control for MLSCN library redox annotation, primary screen; 200,000 tested, 0.03% active; DTT-dependent redox cycling H2O2, phenol red/HRP absorbance; 100% = 100 µM peroxide control, 0% = buffer; AID 878; activation, % at 10 µM;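 active means activation of at least 50% relative to the plate's high and low controls in the primary single-dose screen; inactive means activation below 50%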;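 further: compound incubated with DTT at 0.8 mM final as the reducing agent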
The depositor's hits bear a star; . = no result shown.

SMILES | p97 inhibitor | G6PDH CS | Tb hexokinase | S1P3 antag | DTT redox prof
COc1ccc(-n2c(C)cc(C3=NNC(=NC4CC4)SC3)c2C)cc1 | 21.6* | 6.3 | -9.6 | -24.5 | -1.2
O=C(N/N=C/c1c[nH]c2ccccc12)c1cc(-c2ccccc2)n[nH]1 | 3.9 | 10.5 | -14.0 | 10.1 | 0.6
CC(=O)C1=C(C)OC(N)=C(C#N)C1c1cccc2ccccc12 (configuration not stated) | 14.6* | . | -13.6 | -6.2 | .
COc1ccc(C(=O)N/N=C/C(C)c2ccccc2)cc1OC (configuration not stated) | 15.6* | 0.3 | -3.0 | . | -4.1
CCCCc1nc(NCc2ccccc2)c(C#N)c2c1COC(C)(C)C2 | -0.6 | 4.5 | -22.7 | . | 0.4
CN(C)c1ccc(/C=C2\C(=O)N(c3ccc([N+](=O)[O-])cc3)N=C2N2CCOCC2)cc1 | 23.3* | . | -13.3 | . | 1.1
O=C(CSCCc1ccccn1)Nc1ccccn1 | 2.9 | -0.5 | 9.3 | 1.4 | -0.1
Nc1ccc2c(c1)C(=O)C(=O)c1ccccc1-2 | 30.8* | 58.0* | 0.9 | . | 31.1
O=C(Nc1ccc(N2CCOCC2)cc1)Nc1ccc2nc(-c3ccco3)c(-c3ccco3)nc2c1 | 2.9 | 11.9 | -18.8 | 56.8* | 0.9
O=C(CCCn1c(=S)[nH]c2ccccc2c1=O)NC1CCCC1 | 3.2 | -6.3 | 0.7 | 60.2* | 0.2
O=C(NC(=S)Nc1ccc(Cc2ccncc2)cc1)c1ccccc1 | 0.5 | 1.5 | -2.6 | 7.3 | -0.1
COc1ccc(Nc2ccc3c(c2)=NC2(CCCCC2)[N+]=3[O-])cc1 | -3.8 | 56.1* | -20.5 | . | 3.6
Nc1nc(-c2cccc(NS(=O)(=O)c3ccccc3)c2)cs1 | 0.3 | 20.6 | 4.6 | 52.6* | -2.4
COC(=O)c1cc2n3ccccc3c(C)c(-c3ccccc3)c-2c1C(=O)OC | 1.9 | -4.2 | -46.8 | . | 0.2
O=C(NCCCn1ccnc1)C(=O)NCc1ccccc1 | 2.1 | -0.3 | -2.5 | . | 2.0
Cc1cc(C)cc(Nc2nc3ccccc3c(=O)[nH]2)c1 | 4.4 | -1.2 | 0.1 | 11.1 | -1.1
COc1cc(C2=NOC(C(=O)NC3CCCCC3)C2)cc(OC)c1OC (configuration not stated) | -4.0 | 1.0 | -6.3 | 96.2* | 2.5
COc1nc(Nc2nc3ccccc3c(=O)[nH]2)nc2ccc(C)cc12 | 2.9 | . | -26.7 | 69.9* | .
Cc1ccc(S(=O)(=O)N2CC(=NO)C2)cc1 | -2.3 | 4.8 | -0.3 | 66.4* | -1.2
CCCOc1ccc(C2C(C(=O)c3ccc(C)o3)=C(O)C(=O)N2CCN2CCOCC2)cc1OC (configuration not stated) | 4.4 | 5.9 | -12.7 | -3.8 | -0.4
O=C(CSc1nnnn1C1CCCCC1)Nc1ccccc1F | 0.4 | 15.2 | -3.7 | -11.9 | -0.7
Cc1ccccc1Cn1c(=O)n(Cc2ccco2)c(=O)c2ccccc21 | 0.0 | -0.8 | -0.6 | 55.1* | 0.3
O=C(c1ccc(Cl)c(Cl)c1)N(Cc1ccco1)c1ccc(O)cc1 | 0.6 | 4.4 | 6.7 | -8.4 | -2.7
Nc1c(C(=O)N/N=C/c2cccnc2)oc2nc(-c3ccccc3)cc(-c3ccco3)c12 | 14.6* | . | -35.7 | 7.8 | .
c1coc(CNCC2OCCc3ccccc32)c1 (configuration not stated) | 1.6 | 3.8 | 3.3 | -7.2 | 1.6
SMILES | p97 inhibitor | G6PDH CS | Tb hexokinase | S1P3 antag | DTT redox prof
CCN(CC)CCNC(=O)c1ccc(N2CCCCC2)c(NS(=O)(=O)c2ccc(C)cc2)c1 | 1.0 | -26.6 | 1.1 | -36.8 | 2.9
COc1c(Br)cc(Br)cc1/C=C1/C(=O)N=C(N)N1C | -3.6 | -0.7 | -1.2 | -13.9 | -1.1
NNC(=O)CNC(c1ccccc1)c1cc(Br)ccc1NC(=O)CCN1CCOCC1 (configuration not stated) | 18.6* | 14.6 | -4.0 | . | 1.6
Cc1cc2cc(C)c(SCC(=O)NCc3ccco3)nc2cc1C | 0.6 | 14.5 | -6.5 | -7.2 | 0.3
CCCCC(=O)Nc1ccc(NC(=S)NC(=O)CC)cc1OC | 3.0 | 0.1 | -8.3 | -4.7 | 0.2
CCN1CCc2c(sc(NC(=O)Nc3ccc(Cl)c(Cl)c3)c2C(N)=O)C1 | 5.9 | -8.5 | 2.1 | 29.2* | 0.0
CCc1nnc(SCC(=O)Nc2ccc(C(C)=O)cc2)nc1CC | . | 15.8 | . | -6.0 | .
O=c1c2cnn(-c3ccc(F)cc3)c2ncn1Cc1ccc(F)cc1 | 4.2 | 0.6 | 1.2 | . | -0.4
CC(C)C(=O)NC(=S)Nc1ccccn1 | 20.4* | 9.4 | -2.3 | . | 2.1
COc1ccc(NC(=O)C2C(c3ccccc3)C2(Cl)Cl)cc1 (configuration not stated) | 8.0 | . | 6.3 | -1.4 | .
CC(C)(C)C(=O)NC(=S)Nc1ccccc1N1CCCC1 | 8.3 | 3.7 | -4.1 | 5.5 | -0.2
COc1cccc(C(=O)N(c2ccccc2)C2C=CS(=O)(=O)C2)c1 (configuration not stated) | 5.7 | 0.7 | -2.0 | -0.4 | 0.2
Cc1ccc2cccc(OC(=O)/C=C\c3ccccc3)c2n1 | -5.8 | 50.9* | 2.1 | -5.7 | -0.7
